Experimental data as given in PubChem BioAssay (NCATS).
Inconclusive results are not listed. Entries that show only a call come without a potency. Calls of active or inactive are those of the source. The call rests on the fitted dose curve; in most records, active means well fitted curve in the direction sought with a large enough effect; inconclusive means small, poorly fitted or top-dose-only effect, or another doubt; inactive means no such curve, though single readings can be large; an effect the other way counts as inactive or inconclusive. Where a SMILES comes first, the peptide text is derived from it. [ ]: non-standard residue; d: D form. pGlu = O=C1CC[C@@H](C(=O)O)N1

Assays:
[1] = qHTS of pediatric cancer cell lines to identify multiple opportunities for drug repurposing: Primary screen for Saos-2 cells (AID 1347097); further: nearly all actives have a fitted effect of over 40% in size; further: potency means the concentration at half of the fitted maximal effect
Outline: (§1)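 Readout: CellTiter-Glo luminescence, 48 h treatment. Controls DMSO (neutral) and bortezomib 2.3 µM final (positive). Potency and efficacy taken from primary-screen concentration-response curves.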

[2] = qHTS of pediatric cancer cell lines to identify multiple opportunities for drug repurposing: Primary screen for NB1643 cells (AID 1347099); further: nearly all actives have a fitted effect of over 50% in size
Outline: as §1

[3] = qHTS of pediatric cancer cell lines to identify multiple opportunities for drug repurposing: Primary screen for LAN-5 cells (AID 1347100); further: potency means the concentration at half of the fitted maximal effect
Outline: (§2)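 Cells (500-1,000/well) rested 5 h, then received compounds for 48 h; metabolically active cells were measured by CellTiter-Glo luminescence. Final concentrations spanned up to 46 µM (MIPE, 11-point) or 0.59 nM-46 µM (NPC, 8-point) in primary screens, 11-point in follow-ups.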

[4] = qHTS of pediatric cancer cell lines to identify multiple opportunities for drug repurposing: Primary screen for BT-12 cells (AID 1347101); further: nearly all actives have a fitted effect of over 25% in size; further: potency means the concentration at half of the fitted maximal effect
Outline: as §2

[5] = qHTS of pediatric cancer cell lines to identify multiple opportunities for drug repurposing: Primary screen for Rh18 cells (AID 1347102); further: nearly all actives have a fitted effect of over 65% in size; further: potency means the concentration at half of the fitted maximal effect
Outline: as §2

[6] = qHTS of pediatric cancer cell lines to identify multiple opportunities for drug repurposing: Primary screen for OHS-50 cells (AID 1347103); further: nearly all actives have a fitted effect of over 40% in size; further: potency means the concentration at half of the fitted maximal effect
Outline: as §2

[7] = qHTS of pediatric cancer cell lines to identify multiple opportunities for drug repurposing: Primary screen for RD cells (AID 1347104); further: nearly all actives have a fitted effect of over 55% in size; further: potency means the concentration at half of the fitted maximal effect
Outline: as §1

[8] = qHTS of pediatric cancer cell lines to identify multiple opportunities for drug repurposing: Primary screen for MG 63 (6-TG R) cells (AID 1347105); further: nearly all actives have a fitted effect of over 50% in size; further: potency means the concentration at half of the fitted maximal effect
Outline: as §1

[9] = qHTS of pediatric cancer cell lines to identify multiple opportunities for drug repurposing: Primary screen for control Hh wild type fibroblast cells (AID 1347106);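 further: series mostly up to about 46 µM; a drop in luminescence marks cytotoxicity and a rise apparent proliferation; nearly all actives have a fitted effect of over 55% in size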
Outline: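 Cells (500-1,000/well) in growth media were settled 5 h at 37 degrees C, then given compounds for 48 h. Viability was read as CellTiter-Glo luminescence. Primary runs used MIPE at 11 points (0.78 nM-46 µM) and NPC at 8 points (0.59 nM-46 µM); follow-ups used 11 points.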

[10] = qHTS of pediatric cancer cell lines to identify multiple opportunities for drug repurposing: Primary screen for Rh30 cells (AID 1347107); further: series mostly up to about 46 µM; nearly all actives have a fitted effect of over 75% in size
Outline: as §2

[11] = qHTS of pediatric cancer cell lines to identify multiple opportunities for drug repurposing: Primary screen for Rh41 cells (AID 1347108);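 further: series mostly up to about 46 µM; luminescence drop marks cytotoxic hits; nearly all actives have a fitted effect of over 70% in size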
Outline: as §1

[12] = qHTS of pediatric cancer cell lines to identify multiple opportunities for drug repurposing: Primary screen for SK-N-SH cells (AID 1347098); further: nearly all actives have a fitted effect of over 65% in size; further: potency means the concentration at half of the fitted maximal effect
Outline: as §2

Row | Structure (SMILES) | Potency [1] | Potency [2] | Potency [3] | Potency [4] | Potency [5] | Potency [6] | Potency [7] | Potency [8] | Potency [9] | Potency [10] | Potency [11] | Potency [12]
1 | O=C(O)CCC(=O)OC[C@@H](NC(=O)C(Cl)Cl)[C@H](O)c1ccc([N+](=O)[O-])cc1 | inactive | inactive | inactive | inactive | inactive | inactive | inactive | inactive | inactive | inactive |  | 
2 | O=C(O)[C@@H](O)[C@H](O)[C@H](O)[C@@H](O)C(=O)O | inactive | inactive | inactive | inactive | inactive | inactive | inactive | inactive | inactive |  | inactive | 
3 | CN(C)CCN1CCN(c2cccc(Cl)c2)C1=O | inactive | inactive | inactive | inactive | inactive | inactive | inactive | inactive | inactive | inactive | inactive | 
4 | COC(=O)[C@H]1[C@H]2C[C@@H]3c4[nH]c5cc(OC)ccc5c4CCN3C[C@H]2C[C@@H](OC(=O)/C=C/c2ccc(O)c(OC)c2)[C@@H]1OC | 16.8 µM (active) |  | 21.1 µM (active) |  |  | 34.7 µM (active) |  |  |  |  |  | 21.7 µM (active)
5 | COc1cc(S(N)(=O)=O)cc(C(=O)O)c1OC | inactive |  |  | inactive | inactive | inactive | inactive | inactive | inactive | inactive | inactive | inactive
6 | O=C1NCCN1CCN1CCC(c2cn(-c3ccc(F)cc3)c3ccc(Cl)cc23)CC1 | 21.1 µM (active) |  | 8.41 µM (active) | 8.71 µM (active) |  | 11 µM (active) | 26.6 µM (active) |  |  | inactive |  | 21.7 µM (active)
7 | C[C@@H](O[C@H]1OCCN(Cc2n[nH]c(=O)[nH]2)[C@H]1c1ccc(F)cc1)c1cc(C(F)(F)F)cc(C(F)(F)F)c1 | 11.9 µM (active) |  |  | 15.5 µM (active) | 23.7 µM (active) | 27.6 µM (active) | 26.6 µM (active) |  | inactive | inactive |  | 34.4 µM (active)
8 | CCOC(=O)c1cc(=O)c2c(OCC(COc3cccc4oc(C(=O)OCC)cc(=O)c34)OC(=O)[C@@H](N)CCCCN)cccc2o1 | inactive | inactive | inactive | inactive | inactive | inactive | inactive | inactive | inactive |  | inactive | 
9 | CC(C)(C)c1nnc(NS(=O)(=O)c2ccccc2)s1 | inactive | inactive | inactive | inactive | inactive | inactive | inactive | inactive | inactive | inactive | inactive | 
10 | CC1(C)S[C@@H]2[C@H](NC(=O)C(c3ccccc3)S(=O)(=O)O)C(=O)N2[C@H]1C(=O)O (some centres not stated) | inactive | inactive | inactive | inactive | inactive | inactive | inactive | inactive | inactive |  | inactive | 
11 | Nc1c(NC/C=C\COc2cc(CN3CCCCC3)ccn2)c(=O)c1=O | inactive |  | inactive |  | inactive |  | inactive | inactive | inactive |  | inactive | inactive
12 | NS(=O)(=O)c1cc(C(=O)NN2C[C@H]3[C@H]4CCC(C4)[C@H]3C2)ccc1Cl | inactive | inactive |  | inactive | inactive | inactive | inactive |  | inactive | inactive | inactive | 
13 | CCCCN(CCN(CCCC)C(=O)N1CCOCC1)C(=O)N1CCOCC1 | 23.7 µM (active) |  | inactive |  | inactive |  | inactive | inactive |  | inactive |  | 
14 | c1ccc(C(O[C@H]2CCCN(CCc3ccc4c(c3)OCO4)C2)c2ccccc2)cc1 | inactive | inactive | inactive | inactive | inactive |  | inactive | inactive | inactive | inactive | inactive | 
15 | O=C(O)c1cn(C2CC2)c2cc(Cl)c(F)cc2c1=O | inactive |  | inactive | inactive | inactive | inactive | inactive | inactive | inactive | inactive | inactive | 
16 | COC(=O)c1c(Cl)c(Cl)c(C(=O)OC)c(Cl)c1Cl | inactive | inactive | inactive | inactive | inactive | inactive | inactive |  | inactive | inactive |  | 
17 | CC(=O)Oc1ccc(C2(c3ccc(OC(C)=O)cc3)Oc3ccccc3NC2=O)cc1 | 11.9 µM (active) |  |  | 19.5 µM (active) | inactive | 12.3 µM (active) |  | 4.22 µM (active) |  | inactive |  | 
18 | O=C(CCC1CCN(Cc2ccccc2)CC1)c1ccc2c(c1)NCCCC2 | inactive | inactive | inactive |  | inactive |  |  | inactive | inactive | inactive | inactive | 
19 | CCC(C(=O)OCCN1CCOC(c2ccccc2)C1C)c1ccccc1 (configuration not stated) | inactive | inactive |  |  | inactive |  | inactive | inactive | inactive | inactive | inactive | 
20 | CC(C)OC(=O)c1cc2c(OCC(O)CNC(C)(C)C)cccc2[nH]1 (configuration not stated) | inactive | inactive | inactive | inactive |  |  |  | inactive |  | inactive |  | 
21 | CCNC(=O)[C@@H]1CCCN1C(=O)[C@H](CCCN=C(N)N)NC(=O)[C@H](CC(C)C)NC(=O)CNC(=O)[C@H](Cc1ccc(O)cc1)NC(=O)[C@H](CO)NC(=O)[C@H](Cc1c[nH]c2ccccc12)NC(=O)[C@H](Cc1cnc[nH]1)NC(=O)[C@@H]1CCC(=O)N1 ([pGlu]HWSYGLRP-NHEt) |  | inactive | inactive | inactive | inactive | inactive | inactive | inactive | inactive | inactive |  | inactive
22 | CC(=O)O[C@@H]1CC2C3CCc4cc(OC(=O)c5ccccc5)ccc4C3CCC2(C)[C@H]1OC(C)=O (some centres not stated) | inactive |  | inactive | inactive | inactive | inactive | inactive | inactive | inactive | inactive | inactive | 
23 | O=C(Nc1ccc(Cl)cc1)Nc1ccc(Cl)c(C(F)(F)F)c1 | 13.3 µM (active) |  |  | 9.78 µM (active) |  | 5.5 µM (active) | 11.9 µM (active) | 21.1 µM (active) |  |  |  | 
24 | C[C@H](N)C(=O)N[C@@H](C)C(=O)NC1[C@H]2CN(c3nc4c(cc3F)c(=O)c(C(=O)O)cn4-c3ccc(F)cc3F)C[C@@H]12 (some centres not stated) | inactive |  |  |  | inactive | inactive | inactive |  | inactive |  | inactive | 
